Entries with a potency or affinity are not part of this list. A number with no mark means an inactive call. The rule behind the calls is not given here.

This assay is described as follows: HEK293 cell cytotoxicity, dose response, cytotoxicity control, plate reader, cherry-picked samples (AID 743446). The conditions noted are these: hits give low values; at 26 µM unless noted.
Take `CN(C)S(=O)(=O)c1cccc(NC(=O)COc2ccccc2C(=O)Nc2ccccc2)c1`: the max activity is -34.1%.
The value for `Cc1cc(-c2ccccc2)n2ncc(-c3ccccc3)c2n1` was 19.9% [at 0.8 µM].
The value for `O=C(NCCc1ccc(Cl)cc1)c1ccc2c(c1)OCCO2` was 19.7% [at 0.8 µM]; that for `COCC(=O)N[C@@H]1CC[C@@H](CC(=O)NCc2ccccc2OC)O[C@@H]1CO` was -9.61% [at 0.05 µM]; that for `Nc1nccc(-c2cc(-c3ccc(Cl)cc3Cl)no2)n1` was 47.2% [at 6 µM].
For the compound `NCC[C@H]1CC[C@H](NS(=O)(=O)Cc2ccccc2)[C@@H](CO)O1`, the max activity was 24.3%.
`C[C@@H]1CN([C@H](C)CO)C(=O)CCCn2nncc2CO[C@H]1CN(C)C(=O)Nc1cccc2ccccc12`: the max activity was 15.4%.
The value for `Cc1ccc(-n2cc(CN(C)Cc3nccn3C)c(-c3cccc(C)c3)n2)cc1` was 22.6% [at 1.6 µM].
The value for `O=C(Nc1cccc(C(=O)O)c1)Nc1ccc2c(c1)OCO2` was -18.7% [at 0.195 µM]; that for `CCNC(=S)NNC(=O)c1cc(-c2ccc(OCC)cc2)nc2ccccc12` was 15.8% [at 0.05 µM]; that for `CC(=O)N1CCCCN2[C@H](CO)[C@H](c3ccc(-c4cccc(C)c4)cc3)[C@@H]2C1` was 30.5% [at 1.6 µM].
The value for `COc1ccc(-c2nc(N)n(C(=O)c3cccs3)n2)cc1` was 49.5%.
On to `CC(=O)c1ccc(S(=O)(=O)N2CCC(NC(=O)Nc3cccc(F)c3)CC2)cc1`, for which the max activity is 28.3% [at 3 µM].
Regarding `C[C@@H]1CN([C@H](C)CO)C(=O)c2c(c3ccccc3n2C)-c2ccccc2CO[C@H]1CN(C)S(=O)(=O)c1cn(C)cn1`, the max activity was 11.7% [at 12 µM].
The value for `C[C@H](CO)N1C[C@H](C)[C@H](CN(C)C(=O)Nc2ccccc2)OCCCC[C@H](C)Oc2ccc(NC(=O)Nc3ccc4c(c3)OCO4)cc2C1=O` was 50.9% [at 0.195 µM]; that for `Nc1ccc(-c2nc3ccc(N)cc3s2)cc1` was 53.7%.
The value for `Cn1c(=O)c2cc(NC(=O)NCc3ccccc3)ccc2n1C/C=C/c1ccccc1` was 34.9% [at 1.6 µM]; that for `COc1ccc(C(=O)Nc2ccc3ccccc3c2)cc1` was 26.8% [at 0.8 µM].
The value for `CCCCC(=O)N(C)c1c(C)nc2ccc(C(=O)N3CCCCC3)cn12` was -12.7% [at 12 µM]; that for `COC(=O)c1ccc2nc(-c3cccc(N)c3)cn2c1` was 9.42% [at 0.195 µM]; that for `O=C(Nc1ccc(Cl)c(S(=O)(=O)N2CCOCC2)c1)c1ccc2c(c1)OCCO2` was -8.36% [at 3 µM].
Consider `C[C@H]1CCCCO[C@H](CN(C)C(=O)Nc2cccc3ccccc23)[C@@H](C)CN([C@@H](C)CO)C(=O)c2cc(NS(=O)(=O)c3cn(C)cn3)ccc2O1`, for which the max activity is 21.9% [at 0.05 µM].
The value for `Cc1nc2c(OCCC3CCCCC3)cccn2c1N(C)C(=O)CCC1CCCC1` was -22.5% [at 6 µM]; that for `C[C@H]1CCCCO[C@@H](CN(C)C(=O)Nc2ccc(F)cc2)[C@@H](C)CN([C@@H](C)CO)C(=O)c2cc(NC(=O)C3CCCCC3)ccc2O1` was -14.5% [at 6 µM].
The value for `O=C(O)c1ccc(-c2noc(-c3ccccc3Cl)n2)cc1` was -20.2% [at 6 µM].
